Measurements reported in PubChem BioAssay (NCI).
Compounds without any hit were thinned out: in the full panel of roughly 83,000, 20% have a hit.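 In brief: 96-well plates, 48 h treatment, single concentration, percent growth endpoint.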 Unmarked numbers belong to inactive results. Activity calls are given as the source filed them. How the source made its calls: active means growth percent below 10; inactive means the rest.

test system: RPMI-8226 leukemia; assay: NCI-60 one-dose screen, 48 h (100 = growth as untreated, 0 = no growth, -100 = all killed); settings: 10 µM unless noted

SMILES	growth
Nc1ccc(C2=NN(c3ccccc3)C(c3ccc(Cl)cc3)C2)cc1 (stereo not given)	-20.1% (active)
O=C1C[C@@H]2/C(=C(O)\C=C\c3ccccc3)C(=O)C=C[C@@H]2O1	32.5%
COc1ccc(-c2cc(C(=O)Nc3nc4cc(C)c(C)cc4s3)nc3cc(-c4ccccc4)nn23)cc1OC	88%
CCC(=O)Nc1ccccc1C#C/C=C\C#Cc1ccccc1C(F)(F)F	100%
Oc1ccccc1C=Nc1ccccc1N=Cc1ccccc1O.[Cu+2]	19.1%
CCOc1cccc(C2CC(=O)Nc3cc4c(cc32)OCO4)c1 (stereo not given)	71.1%
NC(N)=NN=c1c(=O)c2ccccc2c1=O	60.1%
O=[N+]([O-])c1ccc(Oc2cccc(C(F)(F)F)c2)c([N+](=O)[O-])c1	79.3%
CCCCCCCCCCCCNc1ncnc2[nH]ncc12	63%
Cc1ccc2c(c1)C(=O)/C(=C/c1ncc([N+](=O)[O-])n1C)O2	-12.4% (active)
O=C(/C=C/c1cccnc1)NCCCCC1CCCN(C(=O)c2ccccc2)C1 (stereo not given)	36.9%
O=C(/C=C/c1cccnc1)/C=C/c1cccnc1	-61.1% (active)
COc1ccc(-n2nnc(C(=O)O)c2-c2cc(OC)c(OC)c(OC)c2)cc1	99.5%
COc1cc2c(cc1OCCCCCn1c(-c3ccc(OCc4ccccc4)cc3)nc3cc(N4CCOCC4)ccc31)N=C[C@@H]1CCCN1C2=O	19.4%
O=C1C(=O)c2ccc(Br)cc2-c2cc(Br)ccc21	25.9%
